Assay [1] is described as follows: NCI Yeast Anticancer Drug Screen. Data for the rad50 strain (AID 155).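 Also: 0% = growth of vehicle-only cultures of the same strain.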 Conditions: S. cerevisiae rad50 strain growth inhibition; at 50.0 µM; hits give high values. In outline: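 Yeast carrying a defined DNA repair defect were exposed to test compounds, and growth was compared with vehicle-treated controls to give percent inhibition.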
Assay [2] can be described thus: NCI Yeast Anticancer Drug Screen. Data for the mec2-1 strain (AID 157). The note with it: S. cerevisiae mec2-1 strain, at 50.0 µM, hits give high values. An outline of the steps: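 Mutant yeast (mec2-1) grown with compound; growth inhibition relative to vehicle control reported.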
Assay [3] is described as follows: NCI Yeast Anticancer Drug Screen. Data for the sgs1 mgt1 strain (AID 161).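 Also: 0% = growth of cultures given vehicle only.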 The note with it: S. cerevisiae sgs1 mgt1 strain, at 50.0 µM, hits give high values. In outline: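 Percent growth inhibition was derived by comparing compound-exposed mutant yeast with vehicle-exposed cultures. The strain carries alterations in DNA damage repair.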
Assay [4] can be described thus: NCI Yeast Anticancer Drug Screen. Data for the cln2 rad14 strain (AID 165).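 Also: 0% = growth equal to vehicle treated cultures.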 Conditions: S. cerevisiae cln2 rad14 strain, at 50.0 µM, hits give high values. In outline:
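Readout is yeast growth inhibition versus vehicle-treated controls, using a strain with cln2 and rad14 alterations exposed to compound.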

Assay [5] can be described thus: NCI Yeast Anticancer Drug Screen. Data for the bub3 strain (AID 167). Conditions: S. cerevisiae bub3 mutant strain, at 50.0 µM, hits give high values. An outline of the steps: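 Compounds were applied to a genetically altered yeast strain carrying a cell-cycle control defect. Growth inhibition was scored against vehicle-treated controls.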
Assay [6] is described as follows: NCI Yeast Anticancer Drug Screen. Data for the mlh1 rad18 strain (AID 175). The note with it: S. cerevisiae mlh1 rad18 strain growth inhibition; at 50.0 µM; hits give high values. In outline:
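Genetically defined yeast (DNA repair-deficient) exposed to compounds; growth inhibition determined relative to vehicle.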

About 79,000 compounds went through this panel and 15% of them were active in at least one assay; those are over-represented in the sample as a whole. Values without a mark were called inactive. The source made the active and inactive calls. Rule as the data show it: active = growth inhibition above about 70%; inactive = the rest.

For `O=C(C(=Nc1ccccc1)C(=Nc1ccccc1)C(=O)c1ccccc1)c1ccccc1`, the growth inhibition in assay [1] was 78.8% (active); in assay [2], 32.1%; in assay [3] it was 55.2%; in assay [4], 8.5%; in assay [5], 15.3%; in assay [6], 37%.

With `O=C(Nc1cccc2c(NC(=O)N3CCCCC3)cccc12)N1CCCCC1`, the growth inhibition in assay [1] was -16.2%; in assay [2], -26.2%; in assay [3], 1.25%; in assay [4] it was 4.1%; in assay [5], 9.55%; in assay [6], 2.8%.

For `CCOC(=O)C1=C(Nc2ccc(F)cc2)C(=O)N(C(C)(C)C)C1`, the growth inhibition in assay [1] was 8.05%; in assay [2], 1.3%; in assay [3] it was 27.5%; in assay [4], 6.35%; in assay [5], 31.4%; in assay [6] it was 21.6%.

On to `C=C1[C@H](OCC(C)C)[C@@H](OCC(C)C)[C@@H](O)C(C)(C)/C=C/[C@H](C)C(=O)[C@@]2(O)C[C@H](C)[C@H](O)[C@@H]2[C@H]1OCC(C)C`, for which the growth inhibition is -37.9% in assay [1]; -45% in assay [2]; -9.85% in assay [3]; -36.3% in assay [4]; -12.8% in assay [5]; -68.8% in assay [6].

`C=CCSc1nc2ccc(NCn3c(=S)sc4cc([N+](=O)[O-])ccc43)cc2s1`: the growth inhibition in assay [1] was 12.6%; in assay [2], 14.4%; in assay [3], 30.9%; in assay [4], 14%; in assay [5], 3.4%; in assay [6] it was 31.9%.

Take `FC(F)(F)C(F)(F)c1nc(C(F)(F)C(F)(F)C(F)(F)c2noc(C(F)(F)C(F)(F)F)n2)no1`: the growth inhibition in assay [1] was 8.5%; in assay [2], 16.9%; in assay [3] it was 15%; in assay [4], -31.3%; in assay [5], -3%; in assay [6] it was -6.3%.

On to `Cc1ccc(NC(=O)CCC(=O)O)cc1Cl`, for which the growth inhibition in assay [1] is -19.9%; in assay [2], -15.9%; in assay [3], -4.25%; in assay [4], -27.2%; in assay [5], -10.9%; in assay [6] it was -16.2%.

As to `CC1(C)CC([NH-])(C(=O)O)CC(C)(C)N1O.CC1(C)CC([NH-])(C(=O)O)CC(C)(C)N1O.[Cu+2]`, the growth inhibition was 27.6% in assay [1]; -17.9% in assay [2]; 16.5% in assay [3]; -20.3% in assay [4]; 0.7% in assay [5]; 4.55% in assay [6].

With `[O-][N+](=Nc1ccccc1)c1ccccc1`, the growth inhibition in assay [1] was 1.2%; in assay [2], 1.35%; in assay [3], 35.9%; in assay [4], -0.9%; in assay [5], 3.75%; in assay [6] it was 24%.

Take `Cc1nc2ccc(S(=O)(=O)Nc3ccccc3Cl)cc2c(=O)n1NC(=O)CNc1ccccc1Cl`: the growth inhibition in assay [1] is 26.4%; in assay [2], 0.2%; in assay [3], 13.4%; in assay [4] it was 6.95%; in assay [5], 21.8%; in assay [6], 21.3%.

Regarding `CN(C)C1C(=O)c2ccccc2C1=O`, the growth inhibition in assay [1] is -34.6%; in assay [2], -27.6%; in assay [3], -29.5%; in assay [4], -5.1%; in assay [5] it was 0.05%; in assay [6], -14.8%.

On to `O=[N+]([O-])c1cccc(S(=O)(=O)O)c1` (tested in a mixture with another compound), for which the growth inhibition in assay [1] was 15.3%; in assay [2], -3.65%; in assay [3], -0.1%; in assay [4], -33.6%; in assay [5], -2.2%; in assay [6], -4.95%.

Consider `CCOC(=O)CNC(=O)C(Cc1ccccc1)NC(=O)c1ccccc1[N+](=O)[O-]` (stereo not given), for which the growth inhibition in assay [1] was 22.8%; in assay [2], 14.3%; in assay [3], 16%; in assay [4], 15.8%; in assay [5] it was -1.25%; in assay [6], 15.8%.

Consider `O=[N+]([O-])c1ccccc1C=Nc1ccccc1O`, for which the growth inhibition was 56.4% in assay [1]; 44.5% in assay [2]; 52.8% in assay [3]; 24.9% in assay [4]; 75% (active) in assay [5]; 66% in assay [6].

On to `CCOC(=O)Cc1[nH]c(C(=O)OCC)c(CC(=O)OCC)c1C(=O)OCC`, for which the growth inhibition in assay [1] is 6.3%; in assay [2] it was 8.45%; in assay [3], 8.3%; in assay [4], -4.2%; in assay [5], 0.1%; in assay [6], 15.7%.

As to `C(=N\N=C\c1ccccn1)/c1ccccn1`, the growth inhibition was 9.65% in assay [1]; -6.95% in assay [2]; 5.5% in assay [3]; 4.8% in assay [4]; -3.7% in assay [5]; 26.2% in assay [6].

Take `CC(C)NC(c1ccccc1)c1ccccc1`: the growth inhibition is 0.3% in assay [1]; -11.7% in assay [2]; -6.9% in assay [3]; 10.2% in assay [4]; 1.6% in assay [5]; 2.9% in assay [6].

With `Fc1cccc(C2SCc3nc4cc5ccccc5cc4n32)c1` (stereo not given), the growth inhibition in assay [1] was -21.8%; in assay [2], -1.25%; in assay [3], 8.8%; in assay [4] it was -0.45%; in assay [5] it was -19.7%; in assay [6] it was -9.65%.

As to `CCOC(=O)NC(=S)Nc1nonc1-c1ccccc1`, the growth inhibition is 1.35% in assay [1]; 2% in assay [2]; 36% in assay [3]; -9.65% in assay [4]; 15.6% in assay [5]; 26.2% in assay [6].

As for `CC(C)(O)C(Br)(Br)Br`, the growth inhibition in assay [1] was 0.2%; in assay [2] it was 3.7%; in assay [3], -22.4%; in assay [4], -33%; in assay [5] it was -21.9%; in assay [6], 32.1%.

(Values after PubChem BioAssay (NCI).)
